Results filed as inconclusive are left out. A number with no mark means an inactive call. Unless noted, calls come from the whole dose curve.
Tested on: not listed separately
Assay: qHTS for Inhibitors of the Functional Ribonucleoprotein Complex (vRNP) of Lymphocytic Choriomeningitis Arenaviruses (LCMV): Viability assay - alamar blue signal for LCMV Primary Screen (AID 1347085; calls by dose curve; tested in HEK293 reporter line; note: nearly all actives have a fitted effect of over 80% in size)
Settings: alamar blue viability counter-screen, LCMV vRNP screen cells; series mostly up to 57.5 µM; activity change, negative = lower viability: at the top concentration
In the case of `O=C(O)C1=NC(C(=O)O)CC(C=CN2c3cc(O)c(OC4OC(CO)C(O)C(O)C4O)cc3CC2C(=O)O)=C1` (stereo not drawn), the “activity change, negative = lower viability” value is reported as 20.1%. With `C[N+]1(C)[C@@H]2C[C@@H](OC(=O)C(O)(c3cccs3)c3cccs3)C[C@H]1[C@@H]1O[C@@H]12` the “activity change, negative = lower viability” value was 6.93%. In the case of `COC(=O)[C@@H]1[C@H]2C[C@@H]3c4[nH]c5ccccc5c4CCN3C[C@@H]2CC[C@@H]1O`, the “activity change, negative = lower viability” value is reported as 5.69%. For `CN[C@@H]1[C@@H](O)[C@@H](O[C@@H]2[C@@H](O)[C@H](O[C@H]3O[C@H](CN)[C@@H](O)[C@H](O)[C@@H]3O)[C@@H](N)C[C@@H]2NC(=O)[C@@H](O)CN)OC[C@]1(C)O`, the “activity change, negative = lower viability” value was -1.06%. With `CN(C1CCc2c(c3ccccc3n2CC(=O)O)C1)S(=O)(=O)c1ccc(F)cc1` (stereo not drawn) the “activity change, negative = lower viability” value was 8.8%. In the case of `CN(C)CCC=C1c2ccccc2COc2ccc(CC(=O)O)cc21`, the “activity change, negative = lower viability” value is reported as 7.03%.

Target: Nucleoprotein (Lymphocytic choriomeningitis virus (strain Armstrong)) (UniProt P09992)
Sequence (P09992 whole entry, looked up): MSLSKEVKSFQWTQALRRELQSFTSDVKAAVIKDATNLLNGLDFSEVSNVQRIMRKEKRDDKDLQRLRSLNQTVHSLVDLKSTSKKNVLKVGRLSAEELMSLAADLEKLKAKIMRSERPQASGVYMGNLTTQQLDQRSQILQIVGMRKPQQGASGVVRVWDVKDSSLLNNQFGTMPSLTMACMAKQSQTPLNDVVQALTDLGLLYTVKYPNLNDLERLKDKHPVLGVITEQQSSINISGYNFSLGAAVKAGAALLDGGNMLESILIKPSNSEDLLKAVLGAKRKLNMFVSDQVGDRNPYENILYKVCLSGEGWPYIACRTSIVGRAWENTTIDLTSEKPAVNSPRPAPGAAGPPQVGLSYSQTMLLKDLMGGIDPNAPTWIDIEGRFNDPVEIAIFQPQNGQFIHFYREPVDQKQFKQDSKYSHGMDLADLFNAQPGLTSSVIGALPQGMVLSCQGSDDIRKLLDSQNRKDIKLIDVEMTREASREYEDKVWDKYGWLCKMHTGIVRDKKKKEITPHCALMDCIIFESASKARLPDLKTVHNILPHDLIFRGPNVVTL
Assay: qHTS for Inhibitors of the Functional Ribonucleoprotein Complex (vRNP) of Lymphocytic Choriomeningitis Arenaviruses (LCMV): LCMV Primary Screen - GLuc reporter signal (AID 1347086); note: nearly all actives have a fitted effect of over 70% in size
Settings: LCMV minigenome vRNP cell assay, Gaussia luciferase reporter; series mostly up to 57.5 µM; activity change, negative = inhibition: at the top concentration
For `COc1c(O)cc2c(c1O)[C@@H]1O[C@H](CO)[C@@H](O)[C@H](O)[C@H]1OC2=O`, the “activity change, negative = inhibition” value was 11.6%. For `COc1cc([C@H]2Oc3cc([C@H]4Oc5cc(O)cc(O)c5C(=O)[C@H]4O)ccc3O[C@H]2CO)ccc1O`, the “activity change, negative = inhibition” value was 6.83%. In the case of `OC[C@H]1O[C@@H](Oc2cc(O)cc(C=Cc3ccc(O)cc3)c2)[C@H](O)[C@@H](O)[C@H]1O`, the “activity change, negative = inhibition” value is reported as -20.2%. For `CN(C)CCOc1ccc(-c2nc(-c3ccc4c(c3)CCC4=NO)c(-c3ccncc3)[nH]2)cc1`, the “activity change, negative = inhibition” value was -2.8%. For `CC1(C)S[C@H]2[C@H](NC(=O)[C@@H](N)c3ccc(O)cc3)C(=O)N2[C@@H]1C(=O)O`, the “activity change, negative = inhibition” value was 42.3%. For `O=C(NNC(=O)c1ccc(CNS(=O)(=O)c2ccc(F)c(Cl)c2)cc1)c1ccccc1`, the “activity change, negative = inhibition” value was 20.1%. For `CNC[C@@H](O)[C@@H](O)[C@H](O)[C@H](O)CO`, the “activity change, negative = inhibition” value was 51.7%. With `CC(C)(O)[C@H]1CC[C@@](C)([C@H]2[C@@H](O)C[C@@]3(C)[C@@H]4C[C@H](O[C@@H]5O[C@H](CO)[C@@H](O)[C@H](O)[C@@H]5O)[C@H]5C(C)(C)[C@@H](O[C@@H]6OC[C@@H](O)[C@H](O)[C@@H]6O)CC[C@@]56C[C@@]46CC[C@]23C)O1` the “activity change, negative = inhibition” value was -2.28%. With `CC(C)(Cc1ccc2ccccc2c1)NC[C@@H](O)COc1cccc(Cl)c1C#N` the “activity change, negative = inhibition” value was 6.38%. In the case of `CN(C)c1nc(Cc2ccc(NC(=O)c3ccc(C(F)(F)F)cc3)cc2)nc(N(C)C)c1CC(=O)O`, the “activity change, negative = inhibition” value is reported as 22.3%. In the case of `CC(=O)O[C@]1(C(C)=O)CC[C@H]2[C@@H]3C=C(C)C4=CC(=O)CC[C@]4(C)[C@@H]3CC[C@@]21C`, the “activity change, negative = inhibition” value is reported as 35.7%. `CC(C)(C)[C@H](NC(=O)c1ccc(N)c(Cl)c1)C(=O)N1CCC[C@@H]1C(=O)N[C@H](C#N)CC(=O)O` gave an activity change, negative = inhibition of 63.3% [at 5.82 µM]. In the case of `CC1(C)[C@H]2CC[C@]3(C)[C@@H](C(=O)C=C4[C@@H]5C[C@@](C)(C(=O)O)CC[C@]5(C)CC[C@]43C)[C@@]2(C)CC[C@@H]1O`, the “activity change, negative = inhibition” value is reported as 2.96%. With `COC1CCC(C(=O)c2ccc3nc4c(cc3c2)CCCO4)CC1` (stereo not drawn) the “activity change, negative = inhibition” value was 13.5%. In the case of `NC1CCC(Nc2nc(Nc3ccc(C(=O)N4CCCCC4)cc3)c3ncn(-c4cccc(F)c4)c3n2)CC1` (stereo not drawn), the “activity change, negative = inhibition” value is reported as 33.4%. For `Clc1cccc(-n2nnnc2NCc2ccccc2Oc2ccccn2)c1Cl`, the “activity change, negative = inhibition” value was 2.34%. In the case of `COc1cc(/C=C/C(=O)OC2CC3CCC2(C)C3(C)C)ccc1O` (stereo not drawn), the “activity change, negative = inhibition” value is reported as -0.306%. In the case of `C=CC1=C(C(=O)O)N2C(=O)[C@@H](NC(=O)C(=NO)c3csc(N)n3)[C@H]2SC1`, the “activity change, negative = inhibition” value is reported as 4.56%. For `CCNC(=O)Nc1ccc(Oc2ncnc(N)c2C=NOC)cc1Cl`, the “activity change, negative = inhibition” value was 10.9%. For `O=C(O)[C@H](CC(=O)N1C[C@@H]2CCCC[C@H]2C1)Cc1ccccc1`, the “activity change, negative = inhibition” value was 10.2%. In the case of `CC1C(=O)OC2C(O)C34C5CC(C(C)(C)C)C36C(OC(=O)C6O)OC4(C(=O)O5)C12O` (stereo not drawn), the “activity change, negative = inhibition” value is reported as 12.9%. In the case of `CCOC(=O)N1CCN([N+]([O-])=NOc2cc(ON=[N+]([O-])N3CCN(C(=O)OCC)CC3)c([N+](=O)[O-])cc2[N+](=O)[O-])CC1`, the “activity change, negative = inhibition” value is reported as 4.46%. For `CCOC(=O)O[C@]1(C(=O)OCCl)CC[C@@H]2[C@H]3CCC4=CC(=O)C=C[C@]4(C)[C@@H]3[C@@H](O)C[C@@]21C`, the “activity change, negative = inhibition” value was 57.4%. For `O=C1Nc2ccc(I)cc2C1=Cc1cc(Br)c(O)c(Br)c1`, the “activity change, negative = inhibition” value was 2.91%. In the case of `O=C(C[C@@H]1CC=CCCC(=O)O[C@H](c2ccccc2)CNC1=O)NCc1ccc(Cl)cc1`, the “activity change, negative = inhibition” value is reported as 5.78%. For `CON=C(C(=O)N[C@@H]1C(=O)N2C(C(=O)OCOC(=O)C(C)(C)C)=C(C=Cc3scnc3C)CS[C@H]12)c1csc(N)n1`, the “activity change, negative = inhibition” value was 24.6%. With `C=CC[N+]1([C@H]2C[C@H]3[C@@H]4CC[C@H]5C[C@H](O)[C@@H](N6CCOCC6)C[C@]5(C)[C@@H]4CC[C@]3(C)[C@H]2OC(C)=O)CCCC1` the “activity change, negative = inhibition” value was -13.6%.
% is set by controls: 0 for no effect and ±100 for the full control effect.
